Data on 13 sequences can be found in the supplement of paper PMC6555819.

What all share (experiment): PBM binding z-score (relative to random genomic background probes); higher = stronger binding; sequences stand for … in GC…GCGATTGACAGCGTAGAATGAAGG
Test [1] has as its system FXR:RXRa (NR concentration 270 nM, RXRa partner concentration 90 nM). In short, it runs like this: (§1)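 The probes on custom Agilent 4×180K protein-binding microarrays were double-stranded, with 34-nt variable regions bearing direct-repeat seeds, single-nucleotide variants, half-site ablations and random human genomic background sequences. Incubation lasted 1 h with ligand-free nuclear receptor dimers in PBS pH 7.4, 2% milk, 0.02% Triton X-100, 1 mM DTT, 0.2 mg/mL BSA and 0.4 mg/ml salmon testes DNA. Antibodies against each partner (one per run) detected bound dimers, and fluorescence scans were regression-normalized. Binding z-scores take the random background probes as reference.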

Test [2] deals with LXRa:RXRa (NR concentration 270 nM, RXRa partner concentration 90 nM). In short, it runs like this: as §1
Test [3] has as its system LXRa homodimer (NR concentration 270 nM). The gist of the method: as §1
For test [4], the system named is LXRb:RXRa (NR concentration 270 nM, RXRa partner concentration 90 nM). In short, it runs like this: as §1
Test [5] relates to LXRb homodimer (NR concentration 270 nM). In short, it runs like this:
as §1

In test [6] the test system is PPARa:RXRa (NR concentration 270 nM, RXRa partner concentration 90 nM). The gist of the method: as §1
Test [7] deals with PPARg:RXRa (NR concentration 180 nM, RXRa partner concentration 90 nM). In short, it runs like this:
as §1

The subject of test [8] is PPARg:RXRa 270nM:90nM, anti-RXR (NR concentration 270 nM, RXRa partner concentration 90 nM). In short, it runs like this:
as §1

Test [9] relates to PPARg:RXRa 30nM:10nM, anti-RXR (NR concentration 30 nM, RXRa partner concentration 10 nM). In short, it runs like this: as §1
The test system of test [10] is PPARg:RXRa 90nM:30nM, anti-RXR (NR concentration 90 nM, RXRa partner concentration 30 nM). In short, it runs like this:
as §1

Turning to CCGACTGGAGCATAAGGTTACCATAAGCCAGCCC, the PBM binding z-score is 0.0844 in test [1]; 1.93 in test [2]; 0.131 in test [3]; 0.754 in [4]; -0.551 in test [5]; 0.887 in test [6]. For the same sequence, the PBM binding z-score is 0.85 in test [7], 1.49 in [8], -0.133 in test [9] and 0.657 in test [10].

Turning to ATCTCTAGGTAGAGATAGTTCAGTGAATGCAAAT, the PBM binding z-score in test [1] was -0.234; in test [2] it was -0.0128; in test [3], 0.0165; in test [4] it was -0.111; in test [5] it was 0.0975; in test [6], 0.178. In addition, the PBM binding z-score in test [7] amounted to 0.258; in [8] it was 0.0156; in [9], 0.0243; in test [10], 0.104.

As for CCTATTAGTTGACCATAAGGGCAACTGAAGCTCG, the PBM binding z-score in test [1] was 1.03; in test [2] it was 0.424; in [3] it was 0.44; in test [4], 0.496; in test [5], 0.545; in test [6], 0.479. For the same sequence, the PBM binding z-score in test [7] was found to be 0.379; in [8] it was 0.673; in [9], 0.177; in test [10], 0.597.

Consider CCGACTGGGGCAAATGTTACCATACTCAGTACGA, for which the PBM binding z-score in [1] was 0.0667; in [2], -0.122; in [3], 0.0319; in test [4], 0.411; in test [5], -0.698; in [6] it was 2.25. Moreover, the PBM binding z-score in [7] is 4.31; in test [8] it was 5.16; in test [9], 3.62; in test [10], 5.18.

For TCATATAGGTAATACAAGTGAAAGTCGGCATCTA, the PBM binding z-score in test [1] is 1.52; in test [2] it was 1.28; in [3], 0.46; in test [4] it was 1.17; in [5], 0.185; in [6], 1.59. The PBM binding z-score in test [7] turned out to be 1.39; in test [8], 2.52; in test [9] it was 4.29; in [10], 3.28.

In the case of GCATATAGATAATACAAGGTGAAAGTCCGATTGT, the PBM binding z-score in test [1] is 0.079; in test [2] it was 0.0374; in test [3], 0.245; in [4], 0.117; in test [5], -0.118; in [6], 0.578. In addition, the PBM binding z-score in test [7] came to 1.21; in [8], 0.513; in [9], 0.278; in test [10] it was 0.522.

For TCTAGTTGGACACGGAGGTCACACACGACGGGTA, the PBM binding z-score is 2.81 in test [1]; 2.85 in [2]; 2.1 in test [3]; 2.85 in [4]; 0.421 in [5]; 3.68 in test [6]. The PBM binding z-score is 2.46 in test [7], 3.05 in test [8], 3.26 in test [9] and 2.88 in test [10].

Regarding GCAGACAGGTGAAACGCAGGTAACTCGGGGTGGC, the PBM binding z-score in [1] was -0.13; in [2] it was 0.49; in test [3], -0.695; in test [4] it was 0.134; in [5], -0.553; in [6], 0.89. The PBM binding z-score in [7] was 0.313; in test [8], 0.104; in test [9], -0.699; in [10] it was -0.194.

For GCTAGTTGGTCAGTAAACGGTCACACACCGGTCG, the PBM binding z-score in test [1] is -0.00893; in test [2], 0.121; in test [3], 0.352; in test [4] it was -0.139; in [5] it was -0.393; in [6], 0.395. The PBM binding z-score in [7] was 0.552; in [8], -0.0958; in test [9], -0.311; in test [10], 0.18.

ACCATTAGTTGACTTAGGGCAACCGATACGACGC: the PBM binding z-score in test [1] turned out to be 0.502; in test [2], 0.629; in test [3], 0.679; in test [4], 0.464; in [5], 0.693; in test [6], 0.273. For the same sequence, the PBM binding z-score in test [7] amounted to 1.06; in [8] it was 0.133; in [9], 0.182; in [10], 0.582.

With ATCTCTAGGTAACAAAGTTCAGTGAATGCCGAAC, the PBM binding z-score in [1] worked out at 0.948; in test [2] it was 1.9; in test [3], 2.1; in test [4], 1.27; in test [5] it was 0.958; in test [6] it was 2.12. The PBM binding z-score was determined as 2.01 in test [7], 3.09 in test [8], 1.01 in [9] and 2.42 in test [10].

Consider ATCTCTAGGTAAATTTCAGTGAAAGATCGATAGA, for which the PBM binding z-score in test [1] stood at 0.175; in [2], 0.31; in [3] it was 0.359; in test [4] it was 0.199; in test [5], 0.934; in test [6], 0.102. The PBM binding z-score in test [7] was 0.408; in test [8] it was 0.671; in test [9], 0.581; in test [10], 0.833.

Regarding CCTTACTGGTCACTCCAGGTTATAGCATCGGAGT, the PBM binding z-score in test [1] turned out to be 0.959; in [2], 4.64; in test [3], 1.95; in [4], 1.39; in test [5], 0.798; in test [6], 0.503. Moreover, the PBM binding z-score in test [7] was found to be 0.265; in test [8], 0.0704; in test [9] it was 0.0345; in test [10], 0.0913.
